# Measured values as given in PubChem BioAssay.
# The source made the active and inactive calls.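 Rule for the calls, unless noted: active = NADPH fluorescence slope more negative than the mean of all samples by about 3 SD, 99.7% confidence; inactive = the rest.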
# What was measured:
# [1] = inhibitors of TNFa-induced NFkB p65 translocation, primary screen, imaging, HUVEC, MLSMR starter and 10KST1 sets (AID 438;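 active = inhibition above 20% together with a positive visual image hit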;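 note: compound added about 3h40 before a 20 min TNFalpha stimulation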;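 for inhibition: signal is the nuclear over cytoplasmic p65 intensity ratio per well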); details: HUVEC TNFa-induced p65 nuclear translocation; cell count: measured here: nuclei count (cytotoxicity indicator), at 2.08 µM; inhibition: at 2 µM, stronger effect = higher value, 0% TNFa-plus-vehicle, 100% no-TNFa wells
# [2] = inhibitors of mutant huntingtin aggregation, primary screen, imaging, exon1htt(103Q)mCFP cells, high-content imaging (AID 483;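 active = visual image review flags a hit and inhibition of aggregation exceeds 20%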;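 note: compound exposure lasted 3 days before fixation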;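 for nuclei count: percent of the per-plate median nuclei count of sample wells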); details: exon1htt(103Q)mCFP cell line, aggregate imaging, at 2 µM; inhibition of aggregation: stronger effect = higher value; nuclei count: measured here: cell count, toxicity
# [3] = inhibitors of E-selectin induction by TNFa, primary screen, imaging, HUVEC, immunofluorescence, MLSMR starter and 10KST1 sets (AID 487;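 active = visually confirmed hit in the image check and inhibition above 20%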;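 for inhibition: signal is fraction of cell area covered by stained E-selectin grains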;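 for nuclei count: 100% = median nuclei count of all wells on the same plate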); details: HUVEC TNFalpha-induced E-selectin immunofluorescence imaging, at 2 µM; inhibition: stronger effect = higher value; nuclei count: measured here: cell number, toxicity
# [4] = target: Voltage-gated potassium channel subunit beta-2 (Rattus norvegicus) (UniProt P62483); assay: KvBeta enzyme negative modulators, primary screen, biochemical, NADPH fluorescence (AID 622;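 active = fluorescence slope higher than the sample average by over 3 SD, cut at about -0.22 in these data, passing the limit was not always enough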;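 note: slope of raw intensity against log time taken from 70 to 1610 s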); details: recombinant KvBeta, 4-cyanobenzaldehyde reduction, at 10 µM, stronger effect = higher value
# Voltage-gated potassium channel subunit beta-2 (Rattus norvegicus), sequence (P62483 whole entry, looked up): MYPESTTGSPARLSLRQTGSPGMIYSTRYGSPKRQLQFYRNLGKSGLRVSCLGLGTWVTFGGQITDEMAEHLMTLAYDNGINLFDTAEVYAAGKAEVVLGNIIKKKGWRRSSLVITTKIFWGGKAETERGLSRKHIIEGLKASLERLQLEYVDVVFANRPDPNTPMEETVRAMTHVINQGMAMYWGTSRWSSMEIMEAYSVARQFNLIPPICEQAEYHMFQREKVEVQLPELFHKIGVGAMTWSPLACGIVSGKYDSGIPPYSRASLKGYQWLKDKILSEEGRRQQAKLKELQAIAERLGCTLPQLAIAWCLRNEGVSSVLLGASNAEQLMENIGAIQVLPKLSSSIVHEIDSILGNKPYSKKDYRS
# [5] = target: Voltage-gated potassium channel subunit beta-2 (Rattus norvegicus) (UniProt P62483); assay: KvBeta positive modulators, primary screen, biochemical, NADPH fluorescence (AID 623); details: Recombinant KvBeta, NADPH fluorescence decrease slope, 10 min; at 10 µM; stronger effect = lower value;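 note: fluorescence intensity change per second fitted from 20 to 320 s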
# [6] = target: Alpha-2C adrenergic receptor (Homo sapiens) (UniProt P18825); assay: modulators of alpha2C/GIRK thallium flux, primary screen, cell-based, HEK293 alpha2C/GIRK1/2 (AID 624;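 active = fluorescence slope after compound addition differing from the mean of all screened samples at 99.7% confidence, in either direction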;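 note: slope of fluorescence ratio to pre-addition baseline per second over 15 to 24 s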); details: thallium flux BTC fluorescence, at 10 µM, actives lie on both sides
# Alpha-2C adrenergic receptor (Homo sapiens), sequence (P18825 whole entry, looked up): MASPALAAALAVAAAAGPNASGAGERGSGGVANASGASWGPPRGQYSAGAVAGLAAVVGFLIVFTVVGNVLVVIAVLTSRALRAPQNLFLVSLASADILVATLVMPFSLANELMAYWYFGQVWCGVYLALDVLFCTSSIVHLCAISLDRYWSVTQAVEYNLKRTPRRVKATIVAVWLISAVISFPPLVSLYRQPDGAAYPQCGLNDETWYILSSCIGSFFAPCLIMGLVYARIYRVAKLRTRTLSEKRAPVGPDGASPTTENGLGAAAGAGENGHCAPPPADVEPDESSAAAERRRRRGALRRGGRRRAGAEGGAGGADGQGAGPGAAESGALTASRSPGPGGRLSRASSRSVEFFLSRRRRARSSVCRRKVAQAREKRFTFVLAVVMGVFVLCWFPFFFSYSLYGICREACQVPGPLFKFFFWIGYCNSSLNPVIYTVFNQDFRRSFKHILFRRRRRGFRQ
# [7] = inhibitors of Sendai virus-induced IRF3 signaling, primary screen, TLR/RLR signaling modifier project, cell-based, Sendai virus stimulus, luciferase, 10K MLSCN set (AID 602276;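 active = inhibition at or above 50% at 10 µM; inactive = inhibition below 50%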;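 note: firefly luciferase from ISG56 promoter only with Renilla not read in this screen; 0% = Sendai virus plus DMSO and 100% = medium plus DMSO without virus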); details: HEK293 RL24 IRF3 luciferase reporter, at 10 µM, stronger effect = higher value
# [8] = inhibitors of poly I:C-induced TLR3 signaling, primary screen, cell-based, poly I:C stimulus, luciferase, 10K MLSCN set (AID 602277;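 active = inhibition of the reporter signal at or above 50%; inactive = inhibition below 50%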); details: HEK293-TLR3 RL24 IRF3 luciferase reporter, at 10 µM, stronger effect = higher value
SMILES,cell count [1],inhibition [1],inhibition of aggregation [2],nuclei count [2] [%],inhibition [3],nuclei count [3] [%],fluorescence slope [4],NADPH fluorescence slope [5],slope [6],inhibition [7],inhibition [8]
COC(=O)C(CC(C)C)NC(=O)CSc1nc(-c2ccccc2)c(C#N)c(=O)[nH]1 (stereo not drawn),467,-10.9% (inactive),-13% (inactive),64.5,-3.8% (inactive),81.7,-0.402 (inactive),-0.000101 (inactive),0.0059 (inactive),15.4% (inactive),28.8% (inactive)
COCCNC(=O)c1snc2ccc(Cl)cc12,375,6.7% (inactive),4.9% (inactive),89.8,-175% (inactive),97.3,-0.563 (inactive),3.8e-05 (inactive),0.00546 (inactive),-23.6% (inactive),-62.4% (inactive)
O=C(Nc1ccc(N2CCCC2)cc1)c1cccc(F)c1,694,1.6% (inactive),24.1% (inactive),94.5,-83.5% (inactive),148,-0.436 (inactive),7e-06 (inactive),0.0066 (inactive),11.4% (inactive),-67.8% (inactive)
Cc1cc(C(=O)OCC(=O)N2c3ccccc3CC2C)c(C)o1 (stereo not drawn),733,-9.6% (inactive),3.2% (inactive),85.1,-49.5% (inactive),111,-0.425 (inactive),2.6e-05 (inactive),0.00532 (inactive),-14.2% (inactive),-2.49% (inactive)
O=C(Nc1ccncc1)c1cccc(F)c1,559,-6.9% (inactive),-1.2% (inactive),95.4,-13.5% (inactive),68.8,-0.375 (inactive),-4.9e-05 (inactive),0.00567 (inactive),12.9% (inactive),13.8% (inactive)
Cc1cc(C(=O)N2CCN(C/C=C/c3ccccc3)CC2)no1,242,8.7% (inactive),-4.4% (inactive),101,11.3% (inactive),98.6,-0.465 (inactive),1.9e-06 (inactive),0.0056 (inactive),13% (inactive),25.3% (inactive)
COc1ccccc1CNC(=O)C1CCC(CNc2c(N3CCOCC3)c(=O)c2=O)CC1 (stereo not drawn),739,-14.6% (inactive),22.5% (inactive),105,-1.3% (inactive),122,-0.592 (inactive),-3e-05 (inactive),0.00599 (inactive),1.39% (inactive),17.5% (inactive)
CC(=O)NC(CCS(C)(=O)=O)C(=O)Nc1cccc2ccccc12 (stereo not drawn),667,3.9% (inactive),18.3% (inactive),100,-7.5% (inactive),108,-0.564 (inactive),-3.4e-05 (inactive),0.006 (inactive),1.24% (inactive),31.9% (inactive)
Cc1ccccc1C(=O)Nc1c(C(=O)N2CCCC2)cnn1-c1ccccc1,314,-6.8% (inactive),2.8% (inactive),83.6,-34.4% (inactive),84,-0.596 (inactive),-2.6e-05 (inactive),0.00707 (inactive),13.2% (inactive),26.1% (inactive)
Cc1cc2c(cc1C)C(=O)NC(C)(C)C2,417,-1.1% (inactive),-12.1% (inactive),108,-20.1% (inactive),120,-0.375 (inactive),6.6e-05 (inactive),0.01 (inactive),-1.09% (inactive),0.395% (inactive)
CCCC(=O)Nc1ccc2oc(-c3cccnc3)nc2c1,330,-1.1% (inactive),18.2% (inactive),82.7,-1.9% (inactive),62.2,-0.332 (inactive),-1.1e-05 (inactive),0.00331 (inactive),-23.4% (inactive),-96.1% (inactive)
O=C(Nc1nc2c(s1)CCCC2)C1COc2ccccc2O1 (stereo not drawn),695,-13.1% (inactive),30.9% (inactive),110,-26.2% (inactive),114,-0.517 (inactive),-1.6e-05 (inactive),0.00646 (inactive),31% (inactive),-19.8% (inactive)
O=C(NC1=NCCS1)c1nc(-c2ccccc2)n(-c2ccccc2)n1,495,4.7% (inactive),1% (inactive),109,-60.7% (inactive),113,-0.405 (inactive),-4.9e-05 (inactive),0.00535 (inactive),8.38% (inactive),11.1% (inactive)
Cc1ccc(-n2ncc3c(=O)n(CC(=O)N4CCCc5ccccc54)cnc32)cc1C,227,-2.8% (inactive),10.4% (inactive),93.3,9.3% (inactive),87.8,-0.346 (inactive),-6.2e-05 (inactive),0.00504 (inactive),-13.9% (inactive),-13.7% (inactive)
CN(C)c1ccc(/C(=N\O)c2ccccc2)cc1,429,1.2% (inactive),-6.9% (inactive),93.6,25.3% (inactive),103,-0.465 (inactive),1.6e-05 (inactive),0.00326 (inactive),-24.9% (inactive),-21.7% (inactive)
CCSc1nnc(NC(=O)CSc2nnc(Cc3cccn3C)n2-c2ccc(C)cc2)s1,601,-12.3% (inactive),-2.6% (inactive),112,16.8% (inactive),75.5,-0.596 (inactive),1.3e-06 (inactive),0.00655 (inactive),3.74% (inactive),10.5% (inactive)
Cc1ccc(-n2c3c(cc(C(=O)NCCCN4CCOCC4)c2=O)C(=O)CC(C)(C)C3)cc1,349,-0.6% (inactive),-1.3% (inactive),57,-65.9% (inactive),117,-0.58 (inactive),9.1e-06 (inactive),0.00654 (inactive),-1.07% (inactive),36.9% (inactive)
Cc1ccc2cc(C#N)c(NCCCNC(=O)C3CCCO3)nc2c1 (stereo not drawn),271,-2.8% (inactive),-8.8% (inactive),82.7,-25.3% (inactive),116,-0.476 (inactive),-9.9e-05 (inactive),0.00509 (inactive),9.51% (inactive),10.8% (inactive)
Cc1cc(C(F)(F)F)nn1Cc1ccc(C(=O)NCc2ccco2)o1,597,-2.1% (inactive),2% (inactive),106,-36% (inactive),108,-0.568 (inactive),-2.7e-05 (inactive),0.00427 (inactive),-1.39% (inactive),-36.9% (inactive)
Cc1nc(C)c(C(=O)C2=C(O)C(=O)N(CCCn3ccnc3)C2c2ccccc2)s1 (stereo not drawn),481,4% (inactive),11.4% (inactive),89,39.5% (inactive),88.2,-0.394 (inactive),1.3e-05 (inactive),0.00668 (inactive),-7.2% (inactive),-4.54% (inactive)
COc1cc2c(cc1OC)CN(C(=O)CSc1nc3[nH]ncc3c(=O)n1-c1ccccc1)CC2,509,-8.2% (inactive),-8.9% (inactive),86.9,-7.3% (inactive),87,-0.492 (inactive),-2.6e-05 (inactive),0.00737 (inactive),11% (inactive),23.1% (inactive)
CCOC(=O)Cn1nc(-c2ccc(C)cc2)ccc1=O,534,-21% (inactive),31% (inactive),121,-42.9% (inactive),108,-0.393 (inactive),-0.000149 (inactive),0.00747 (inactive),-9.24% (inactive),-5.48% (inactive)
CC(=O)N1CCN(Cc2ccc(Br)s2)CC1,362,-3.4% (inactive),2% (inactive),114,-10.6% (inactive),106,-0.442 (inactive),-1.9e-05 (inactive),0.00639 (inactive),13.6% (inactive),20.9% (inactive)
CCOc1ccc(S(=O)(=O)N2CCN(c3ccc(C)cc3C)CC2)cc1,821,5.7% (inactive),-66.1% (inactive),98.4,-30.7% (inactive),110,-0.578 (inactive),-2.7e-05 (inactive),0.00897 (inactive),-5.26% (inactive),11.7% (inactive)
Cc1ccccc1Cn1ccc(NC(=O)c2onc(C)c2Cl)n1,654,-1.6% (inactive),28.9% (inactive),118,-52.1% (inactive),106,-0.425 (inactive),-4.5e-05 (inactive),0.00472 (inactive),-15.7% (inactive),-37% (inactive)
Cc1nc2ccc(S(=O)(=O)NC(C(=O)Nc3nccs3)C(C)C)cc2s1 (stereo not drawn),549,-6.2% (inactive),-4.4% (inactive),95.9,-17.1% (inactive),120,-0.589 (inactive),-2.2e-05 (inactive),0.00646 (inactive),13.6% (inactive),30.5% (inactive)
CC(Oc1ccc(Cl)cc1Cl)C(=O)Nc1ncccn1 (stereo not drawn),433,2.5% (inactive),-1% (inactive),102,51.5% (inactive),124,-0.409 (inactive),9.1e-05 (inactive),0.006 (inactive),-4.61% (inactive),-6.91% (inactive)
CC(=O)OC1c2ccccc2C(=O)N1Cc1ccccc1Cl (stereo not drawn),468,-2.8% (inactive),34% (inactive),61,-13.3% (inactive),106,-0.552 (inactive),-4.6e-05 (inactive),0.00651 (inactive),4.84% (inactive),27.6% (inactive)
